The campaign covered roughly 52,000 compounds. About 4,300 (8.3%) were called active. The entries come from a sample that favours actives as a whole. Unmarked numbers belong to inactive results. No stated cut-off is given here; in the data, active means survival mostly below about 52% (no sharp cut-off); inactive means mostly above about 56%.

The assay has as its system DeltatarO mutant. Briefly: S. aureus survival, RN4220 and DeltatarO strains – OD600, teichoic acid synthesis inhibitors, primary screen (AID 463173). Particulars: S. aureus RN4220 wild type/DeltatarO growth, OD600, 18 h, active compounds read low, screened at 18.75 µg/mL (by protocol).
For the molecule `COc1ccc(CCNC(=O)c2cc(-c3ccc(C)c(C)c3)nc3ccccc23)cc1OC`, the survival was 120%. The figure for `O=C(Nc1cccc(Cl)c1)c1cc(-c2ccc3c(c2)OCCO3)on1` is 103%; for `Cc1cccc(CNC(=O)CCCN2C(=O)COc3ccc(C)cc32)c1` it is 112%. The figure for `CCOc1ccc(NC(=O)CSc2nnc3scc(-c4ccc(Cl)cc4)n23)cc1` is 48%; for `Cc1ccc(-c2nnn(CC(=O)N(Cc3ccccc3)C(C(=O)NC3CCCC3)c3ccco3)n2)cc1` (centres undefined) it is 64%.

`COc1ccc(-c2cc(C)no2)cc1S(=O)(=O)N1CC(C)Oc2ccccc21` (centres undefined): the survival was -5% (active). The value for `COc1cccc2c(=O)cc(C)[nH]c12` was 88%. The value for `CCOC(=O)c1c(C)oc2ncnc(Nc3cc(C)cc(C)c3)c12` was 94%. The value for `Cc1ccccc1CNC(=O)c1ccc(CSc2nc3cccnc3n2Cc2ccccc2)cc1` was 55%; that for `O=C(O)c1cc(-c2ccccc2)nn1Cc1ccccc1` was 73%; that for `CCN1CC=C2C(C#N)=C(N)C(C#N)(C#N)C(C)C2C1` (centres undefined) was 80%. In the case of `Cc1ccc2c(c1)N(C(=O)N1CCC(C(=O)NC3CCCCCC3)CC1)CC(C)O2` (centres undefined), the survival was 72%. Consider `Cc1ccc(NC(=O)CCCn2c(=O)c3cccn3c3ccccc32)cc1C`, for which the survival was 61%. The value for `COc1ccc(-c2noc(CSc3nnc(-c4ccncc4)n3-c3ccccc3)n2)cc1` was 70%. For the molecule `Cc1ccc2nc(-c3ccncc3)c(Nc3ccccc3C)n2c1`, the survival is 103%. The value for `Cc1cccc(OCC(=O)Nc2ccc(C(=O)OCc3cc(=O)n4nc(C5CC5)sc4n3)cc2)c1` was -2% (active). The value for `CN(C)c1cc2c(cc1NC(=O)c1ccc(F)cc1)n(C)c(=O)n2C` was 104%; that for `Cc1nc2c(-c3ccc(F)cc3)c(C)nn2c(C)c1CCC(=O)NCc1ccc(Cl)cc1` was 96%.

With `Cc1cc(C)nc(NC(=O)COc2ccc(Br)cc2)n1`, the survival was 84%. The figure for `CC(=O)OC1CC(C)N(C(=O)c2ccccc2)c2ccc(C)cc21` (centres undefined) is 67%; for `COc1ccc(-c2noc(-c3ccccc3NC(=O)c3cc(OC)c(OC)c(OC)c3)n2)cc1` it is 34% (active); for `CCCNC(=O)c1c2c(nc3ccccc13)C(=O)N(C1CCCCC1)C2` it is 75%. For the molecule `CC(=O)Nc1ccc(NCc2cccs2)cc1`, the survival was 101%. The figure for `CCC(C)(C)C(=O)Nc1ccc(Cl)cc1` is 93%.
